Experiment [1] is described as follows: small molecules captured by biotinylated probe aFSTL3 – biochemical, small-molecule microarray, fluorescence 635/667, stem cell growth factor project, primary screen (AID 1064).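 Further: measures binding of the biotinylated anti-FSTL3 antibody to printed compounds.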 The settings on record: higher = more signal.
Experiment [2] in a line: binders from COS7 lysate, DM2A8 probe, primary screen, torsin A project, cell lysate, small-molecule microarray, fluorescence 635/667 (AID 1065). Particulars: higher = more signal, COS7 lysate expressing mutant human TOR1A.
Experiment [3] in a line: small molecules captured by biotinylated probe aFGF2 – biochemical, small-molecule microarray, fluorescence 635/667, stem cell growth factor project, primary screen (AID 1067).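 Further: measures binding of biotinylated aFGF2 protein to printed compounds on slides; z-score merges feature fluorescence and signal-to-noise across triplicate slides.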 The settings on record: higher = more signal.
Experiment [4] is described as follows: small molecules captured by biotinylated probe aFGF10 – biochemical, small-molecule microarray, fluorescence 635/667, stem cell growth factor project, primary screen (AID 1071).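 Further: score merges 667 nm spot intensity and signal to noise from triplicate slides.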 Particulars: higher = more signal.
The target in experiment [5] is Neurogenic locus notch homolog protein 2 (Homo sapiens) (UniProt Q04721). The experiment is described as follows: small molecules binding Notch2 protein – biochemical, small-molecule microarray, 635 nm fluorescence, stem cell growth factors, primary screen (AID 1073). The settings on record: higher = more signal.
Experiment [6] has as its target Pro-neuregulin-1, membrane-bound isoform (Homo sapiens) (UniProt Q02297). The experiment is described as follows: small molecules binding neuregulin-1 protein – biochemical, small-molecule microarray, fluorescence 635/667, psychiatric disease protein project, primary screen (AID 1075).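 Further: score combines 667 nm spot fluorescence with signal to noise.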 Particulars: NRG1 binding, 635 nm fluorescence, higher = more signal.
In experiment [7] the test system is Neuregulin-1 EGF-like domain. The experiment is described as follows: small molecules binding NRG1 EGF domain – biochemical, small-molecule microarray, 635 nm fluorescence, primary screen (AID 1081).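 Further: binding of the protein to compounds printed on small-molecule microarray slides.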 Particulars: higher = more signal.
A short description of experiment [8]: FRG1 expression reporter modulators in myotubes – cell-based, C2C12 myotubes, firefly/Renilla luciferase, luminescence, FRG1 inhibition for FSHD, primary screen (AID 1084). Particulars: FRG1 promoter luciferase, higher = more signal, called active from +8 up or from −8 down.
Experiment [9] can be described thus: small molecules captured by biotinylated probe aFST – biochemical, small-molecule microarray, fluorescence 635/667, stem cell growth factor project, primary screen (AID 1086).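 Further: score merges 667 nm fluorescence with signal-to-noise of each printed compound spot.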 Particulars: higher = more signal.
Experiment [10] can be described thus: binders of probe aHhip on microarray, primary screen, stem cell growth factor project, biochemical, small-molecule microarray, fluorescence 635/667 (AID 1087).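 Further: score merges spot fluorescence at 667nm with spot signal to noise ratio.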 The settings on record: higher = more signal.
For experiment [11], the system named is PRMT1 (protein arginine N-methyltransferase 1). Kind of experiment: small molecules binding arginine methyltransferase PRMT1 – biochemical, small-molecule microarray, 635 nm fluorescence, primary screen (AID 1088).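 Further: binding of Prmt1 protein to compounds spotted on small-molecule microarray slides.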 The settings on record: higher = more signal.
Experiment [12] in a line: growth effects on S. cerevisiae YJM789 – YJM789 clinical isolate, OD600, 24 h, basal, primary screen (AID 1089).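 Further: growth of clinical yeast isolate S. cerevisiae YJM 789 seeded 1000 cells per well; test concentration not given here.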 The settings on record: higher = more signal, called active from +8 up or from −8 down.
A short description of experiment [13]: S. pombe growth modifiers, basal conditions – strain 972, OD600, 24 h, no modulator, primary screen (AID 1090).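 Further: basal condition with compound alone and no growth modifier present; test concentration not given here.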 The settings on record: S. pombe 972 growth, higher = more signal, called active from +8 up or from −8 down.
The nature of experiment [14]: budding yeast growth modifiers under rapamycin – strain BY4716, OD600, 96 h, primary screen (AID 1091). Further: test concentration not given here. Particulars: S. cerevisiae BY4716 + rapamycin, higher = more signal, called active from +8 up or from −8 down.
Experiment [15] has as its target Torsin-1A-interacting protein 2 (Homo sapiens) (UniProt Q8NFQ8). Kind of experiment: small molecules binding lysate-expressed LULL1 – cell lysate, human LULL1 lysate, 635/667 nm fluorescence, primary screen (AID 1092).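 Further: probe is lysate of COS7 cells overexpressing human LULL1; score merges per-feature 667 nm fluorescence with signal-to-noise.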 The settings on record: small-molecule microarray, hLULL1 lysate binding, 635 nm fluorescence; higher = more signal.
Experiment [16] is described as follows: optical density change of DRC41 E. coli – strain DRC41, OD650, 24 h, E. coli filamentation project, primary screen (AID 1093).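 Further: MC1000 strain lacking acrAB efflux and sulA so SOS filamentation is blocked; test concentration not given here.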 The settings on record: E. coli DRC41 growth, higher = more signal, called active from +8 up or from −8 down.
Experiment [17] in a line: probe aLefty2 binding to arrayed compounds – biochemical, biotinylated probe, 635/667 nm fluorescence, primary screen (AID 1094).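 Further: score merges spot fluorescence near 667 nm with spot signal-to-noise ratio.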 Particulars: small-molecule microarray, higher = more signal.
For experiment [18], the system named is Noggin (protein binding on small-molecule microarray). The experiment is described as follows: small molecules binding Noggin protein – biochemical, 635/667 nm fluorescence, primary screen (AID 1095).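 Further: score merges 667 nm feature fluorescence with signal to noise over triplicate slides.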 Particulars: 635 nm fluorescence, higher = more signal.
The target of experiment [19] is Neurogenic locus notch homolog protein 3 (Homo sapiens) (UniProt Q9UM47). The experiment is described as follows: small molecules binding NOTCH3 protein – biochemical, 635/667 nm fluorescence, primary screen (AID 1096). Particulars: small-molecule microarray, 635 nm fluorescence, higher = more signal.
The nature of experiment [20]: probe aEGFR binding to arrayed compounds – biochemical, biotinylated probe, 635/667 nm fluorescence, primary screen (AID 1097).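 Further: probe is a biotinylated anti-EGFR antibody binding compounds printed on slides; score combines fluorescence near 667 nm and signal to noise of each spot.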 The settings on record: small-molecule microarray, higher = more signal.

Active and inactive are the calls of the source.

This passage reports composite z-score and z-score results from PubChem BioAssay.

Chain of Torsin-1A-interacting protein 2 (Homo sapiens) (Q8NFQ8 whole entry, looked up): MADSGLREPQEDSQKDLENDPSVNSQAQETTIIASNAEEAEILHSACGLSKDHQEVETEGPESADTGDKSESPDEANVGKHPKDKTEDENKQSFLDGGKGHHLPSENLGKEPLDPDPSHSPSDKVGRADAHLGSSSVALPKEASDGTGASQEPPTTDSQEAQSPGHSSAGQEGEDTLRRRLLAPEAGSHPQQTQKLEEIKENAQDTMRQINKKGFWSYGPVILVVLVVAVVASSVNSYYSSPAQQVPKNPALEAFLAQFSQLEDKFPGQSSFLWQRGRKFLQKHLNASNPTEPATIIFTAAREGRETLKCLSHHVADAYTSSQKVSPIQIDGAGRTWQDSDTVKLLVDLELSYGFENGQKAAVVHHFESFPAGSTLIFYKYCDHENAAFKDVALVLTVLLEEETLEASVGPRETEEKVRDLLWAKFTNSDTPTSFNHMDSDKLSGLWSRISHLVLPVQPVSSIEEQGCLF
Chain of Neurogenic locus notch homolog protein 3 (Homo sapiens) (Q9UM47 whole entry, looked up): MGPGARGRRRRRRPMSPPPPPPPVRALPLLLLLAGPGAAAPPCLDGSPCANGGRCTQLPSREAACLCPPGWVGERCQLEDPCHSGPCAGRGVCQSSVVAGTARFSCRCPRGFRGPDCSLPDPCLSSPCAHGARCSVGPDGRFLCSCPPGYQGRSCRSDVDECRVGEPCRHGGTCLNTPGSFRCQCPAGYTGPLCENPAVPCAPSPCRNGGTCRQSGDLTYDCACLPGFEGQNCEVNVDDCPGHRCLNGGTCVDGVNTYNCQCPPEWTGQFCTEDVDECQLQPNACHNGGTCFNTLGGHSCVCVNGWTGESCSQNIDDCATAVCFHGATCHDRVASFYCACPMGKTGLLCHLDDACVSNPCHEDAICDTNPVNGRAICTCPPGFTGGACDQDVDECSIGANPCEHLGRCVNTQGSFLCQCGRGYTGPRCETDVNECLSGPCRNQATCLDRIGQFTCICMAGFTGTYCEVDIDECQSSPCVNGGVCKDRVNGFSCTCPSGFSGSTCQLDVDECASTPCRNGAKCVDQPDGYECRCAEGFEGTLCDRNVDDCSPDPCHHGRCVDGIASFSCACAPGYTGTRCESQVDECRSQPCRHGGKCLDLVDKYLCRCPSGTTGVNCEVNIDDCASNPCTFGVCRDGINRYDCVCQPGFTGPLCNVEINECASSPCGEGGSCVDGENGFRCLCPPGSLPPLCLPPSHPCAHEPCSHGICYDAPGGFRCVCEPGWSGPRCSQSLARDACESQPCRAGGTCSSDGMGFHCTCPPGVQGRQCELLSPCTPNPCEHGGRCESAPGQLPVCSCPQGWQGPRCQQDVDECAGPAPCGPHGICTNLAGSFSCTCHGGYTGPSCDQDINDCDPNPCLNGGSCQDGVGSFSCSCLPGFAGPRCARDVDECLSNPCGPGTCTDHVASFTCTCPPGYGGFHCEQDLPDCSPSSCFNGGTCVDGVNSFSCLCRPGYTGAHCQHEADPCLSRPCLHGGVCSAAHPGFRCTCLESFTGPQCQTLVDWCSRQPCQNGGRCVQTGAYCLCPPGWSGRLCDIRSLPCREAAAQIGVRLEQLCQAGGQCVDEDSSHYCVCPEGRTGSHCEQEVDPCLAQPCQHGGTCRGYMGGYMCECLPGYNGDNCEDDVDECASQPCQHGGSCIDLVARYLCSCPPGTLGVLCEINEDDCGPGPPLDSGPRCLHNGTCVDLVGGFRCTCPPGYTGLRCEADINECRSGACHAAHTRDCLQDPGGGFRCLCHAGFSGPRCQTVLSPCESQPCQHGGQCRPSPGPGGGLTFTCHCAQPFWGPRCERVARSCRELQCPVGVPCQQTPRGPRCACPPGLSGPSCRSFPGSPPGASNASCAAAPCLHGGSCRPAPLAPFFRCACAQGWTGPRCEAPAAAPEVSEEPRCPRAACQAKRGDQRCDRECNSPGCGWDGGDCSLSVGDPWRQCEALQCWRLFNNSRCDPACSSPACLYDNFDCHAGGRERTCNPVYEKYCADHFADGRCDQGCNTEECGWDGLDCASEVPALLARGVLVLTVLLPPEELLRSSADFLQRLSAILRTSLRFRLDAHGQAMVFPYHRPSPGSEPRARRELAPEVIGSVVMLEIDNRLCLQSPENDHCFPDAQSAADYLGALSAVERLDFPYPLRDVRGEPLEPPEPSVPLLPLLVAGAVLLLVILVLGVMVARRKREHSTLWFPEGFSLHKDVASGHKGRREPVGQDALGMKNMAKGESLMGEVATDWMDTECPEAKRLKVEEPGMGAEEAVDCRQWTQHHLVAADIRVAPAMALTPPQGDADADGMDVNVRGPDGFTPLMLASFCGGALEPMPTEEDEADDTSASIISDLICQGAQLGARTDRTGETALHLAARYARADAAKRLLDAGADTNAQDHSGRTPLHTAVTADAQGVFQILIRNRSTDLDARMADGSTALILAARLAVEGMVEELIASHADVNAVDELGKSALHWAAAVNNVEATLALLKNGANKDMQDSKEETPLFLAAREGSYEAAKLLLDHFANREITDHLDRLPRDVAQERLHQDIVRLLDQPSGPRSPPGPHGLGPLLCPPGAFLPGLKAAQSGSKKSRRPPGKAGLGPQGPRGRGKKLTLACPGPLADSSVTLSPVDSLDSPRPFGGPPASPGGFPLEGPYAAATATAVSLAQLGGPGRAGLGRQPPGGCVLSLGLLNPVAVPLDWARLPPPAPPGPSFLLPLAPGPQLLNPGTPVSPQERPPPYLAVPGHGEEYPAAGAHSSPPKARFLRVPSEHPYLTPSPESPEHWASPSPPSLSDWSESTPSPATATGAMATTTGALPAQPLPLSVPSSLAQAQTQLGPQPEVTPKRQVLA
Chain of Pro-neuregulin-1, membrane-bound isoform (Homo sapiens) (Q02297 whole entry, looked up, the tested form may be a part, canonical isoform): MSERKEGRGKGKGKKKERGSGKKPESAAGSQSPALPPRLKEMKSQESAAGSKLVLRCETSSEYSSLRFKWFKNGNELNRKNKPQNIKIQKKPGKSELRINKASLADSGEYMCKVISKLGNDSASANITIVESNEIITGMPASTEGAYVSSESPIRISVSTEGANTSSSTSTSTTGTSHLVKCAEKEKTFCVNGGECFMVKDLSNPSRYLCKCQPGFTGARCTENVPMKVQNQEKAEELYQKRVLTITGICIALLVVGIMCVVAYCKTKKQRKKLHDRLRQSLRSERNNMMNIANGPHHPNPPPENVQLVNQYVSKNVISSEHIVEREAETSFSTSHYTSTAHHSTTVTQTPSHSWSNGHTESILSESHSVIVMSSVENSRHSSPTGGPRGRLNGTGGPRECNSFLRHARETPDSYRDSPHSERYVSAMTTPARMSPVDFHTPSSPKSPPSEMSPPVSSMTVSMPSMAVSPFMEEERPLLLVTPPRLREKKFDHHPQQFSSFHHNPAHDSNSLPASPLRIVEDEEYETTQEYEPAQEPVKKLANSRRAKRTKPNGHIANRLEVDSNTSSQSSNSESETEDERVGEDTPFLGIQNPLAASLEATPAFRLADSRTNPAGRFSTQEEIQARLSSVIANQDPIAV

With `CC(=O)NCCCC[C@@H]1NC(=O)[C@H]2C[C@@H](C(=O)NCCCCCNC(=O)CS)[C@@H](c3cccc(OCCO)c3)N2C1=O`, the composite z-score in experiment [1] is -0.0107; in experiment [2], 0.487; in [3], -0.133; in experiment [4] it was -0.379; in experiment [5] it was -0.544; in experiment [6] it was -0.352. Also, the composite z-score in experiment [7] was 1.03; in experiment [9], -0.203; in [10] it was -0.0074; in [11], 0.896; in [15], 3.18; in experiment [17], -0.184. Besides, the figures for the composite z-score in [18], in experiment [19] and in experiment [20] were 0.52, 0.059 and -0.104, respectively. Further, the z-score in experiment [8] is 0.824 (inactive); in experiment [12], 0.778 (inactive); in experiment [13] it was 0.0625 (inactive); in experiment [14] it was 0.0709 (inactive); in experiment [16] it was -0.418 (inactive).

Consider `CC(C)CNC(=O)[C@@H]1c2ccccc2C(=O)N(C2CCCCC2)[C@H]1c1ccc(CO)cc1`, for which the composite z-score is 0.386 in experiment [1]; -0.754 in experiment [2]; -0.0962 in experiment [3]; -0.305 in [4]; -0.354 in experiment [5]; 1.69 in experiment [6]. For the same compound, the composite z-score in experiment [7] is 1.28; in experiment [9], 0.0088; in experiment [10] it was 0.0497; in experiment [11] it was 0.933; in experiment [15], 3.03; in experiment [17], -0.137. The composite z-score in experiment [18] was -0.369; in [19], -0.358; in experiment [20], -0.218. The z-score in experiment [8] was -1.8 (inactive); in experiment [12] it was -0.417 (inactive); in [13], -0.641 (inactive); in experiment [14] it was -0.812 (inactive); in [16], 3.31 (inactive).

For `COC(=O)[C@@]1(Cc2ccc(F)cc2)[C@H]2c3cc(C(=O)N4CCCC4)n(C)c3C[C@H]2CN1C(=O)c1ccccc1`, the composite z-score in experiment [1] was determined as 1.18; in experiment [2], 0.155; in experiment [3], 0.404; in experiment [4], 0.779; in experiment [5] it was 1.69; in experiment [6], 2.15. Further, the composite z-score is 1.34 in experiment [7]; 0.951 in experiment [9]; -0.0645 in experiment [10]; 0.579 in experiment [11]; 3.25 in experiment [15]; 0.744 in experiment [17]. The composite z-score in experiment [18] is -0.662; in [19], 0.405; in experiment [20], -0.0259. Further, the z-score is -0.234 (inactive) in [8]; -0.42 (inactive) in [12]; 0.252 (inactive) in [13]; -0.658 (inactive) in experiment [14]; 0.508 (inactive) in experiment [16].

Regarding `C=C(C(=O)CC[C@@H](OC(=O)c1ccccc1-c1ccccc1C(=O)O)c1ccccc1OCCO)C(C)C`, the composite z-score is -0.248 in experiment [1]; 0.95 in [2]; -0.113 in experiment [3]; 0.858 in [4]; 0.493 in [5]; 0.0729 in experiment [6]. Further, the composite z-score is 0.838 in experiment [7]; 0.111 in experiment [9]; 0.233 in [10]; 1.55 in experiment [11]; 1.14 in [15]; -0.0617 in experiment [17]. The figures for the composite z-score in experiment [18], in experiment [19] and in experiment [20] were 1.36, 1.05 and -0.112, respectively. Moreover, the z-score in experiment [8] was 0.16 (inactive); in experiment [12], -1.28 (inactive); in experiment [13], -0.832 (inactive); in experiment [14], -1.88 (inactive); in experiment [16], 0.293 (inactive).

`C=CCN1C(=O)[C@@]2(O[C@@H](CCO)[C@H]([Si](C)(C)c3ccc(OC)cc3)[C@H]2C)c2cc(N3CCOC3=O)ccc21`: the composite z-score in experiment [1] is -0.0204; in experiment [2], 0.0241; in experiment [3], -0.0455; in experiment [4] it was 0.448; in experiment [5] it was 0.165; in experiment [6] it was 1.21. Moreover, the composite z-score is 1.09 in experiment [7]; 0.162 in [9]; -0.236 in experiment [10]; 0.989 in [11]; 1.86 in [15]; -0.0755 in [17]. The composite z-score in experiment [18] was -0.355; in experiment [19] it was 0.347; in experiment [20], -0.134. The z-score was -1.66 (inactive) in experiment [8]; 1.53 (inactive) in experiment [12]; 0.885 (inactive) in experiment [13]; 9.68 (active) in experiment [14]; 0.976 (inactive) in [16].
